Hit rate of the full screen: of about 16,000 compounds, about 5,100 (32%) were called active. Inconclusive results (about 25%) are left out. This is one part of the list. A number with no mark means an inactive call. The call rests on the fitted dose curve; in most records, active means well fitted curve in the direction sought with a large enough effect; inconclusive means small, poorly fitted or top-dose-only effect, or effect the other way; inactive means no such curve, though single readings can be large or run the other way.
Each molecule was assayed against Cytochrome P450 3A4 (Homo sapiens) (UniProt P08684) (assay: Cytochrome panel assay with activity outcomes). Details: recombinant CYP, pro-luciferin dealkylation, luminescence, p450-cyp3a4; series mostly up to 57.1 µM.
Sequence of Cytochrome P450 3A4 (Homo sapiens) (P08684 whole entry, looked up): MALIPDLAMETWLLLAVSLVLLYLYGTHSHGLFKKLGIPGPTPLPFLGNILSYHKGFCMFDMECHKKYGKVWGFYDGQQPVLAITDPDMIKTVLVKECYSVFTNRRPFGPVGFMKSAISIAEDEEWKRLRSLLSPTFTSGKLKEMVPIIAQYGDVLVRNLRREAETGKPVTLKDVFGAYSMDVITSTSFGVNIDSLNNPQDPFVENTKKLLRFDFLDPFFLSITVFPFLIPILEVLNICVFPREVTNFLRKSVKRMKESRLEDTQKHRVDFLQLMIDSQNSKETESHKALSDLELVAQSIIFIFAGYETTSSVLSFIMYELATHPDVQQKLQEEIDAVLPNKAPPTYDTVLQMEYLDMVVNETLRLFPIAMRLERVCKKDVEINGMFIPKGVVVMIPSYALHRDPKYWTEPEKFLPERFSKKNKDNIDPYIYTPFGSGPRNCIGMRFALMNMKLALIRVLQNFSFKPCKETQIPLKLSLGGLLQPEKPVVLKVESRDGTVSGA
On the % scale 0 is the no-effect control and ±100 the full control effect.

**Q.** With `O=c1ccnc(SCc2ccc(Cl)cc2)[nH]1` as the molecule, how does the activity, negative = inhibition read?
**A.** -11.7% [at 11.4 µM]

**Q.** For `O=C(CSCc1cccc(Br)c1)N/N=C/c1ccc2c(c1)OCO2`, which AC50 is on record?
**A.** 3.98 µM (active)

**Q.** Which AC50 does the source give for `Clc1ccc(CCNc2nc3ccccc3s2)cc1` here?
**A.** 15.8 µM (active)

**Q.** Which AC50 does the source give for `CC(C)(C)NC(=O)Cn1cnc([N+](=O)[O-])n1` here?
**A.** inactive

**Q.** For `c1ccc([C@@H]2CN3CCSC3=N2)cc1`, which AC50 is on record?
**A.** inactive

**Q.** Which AC50 does the source give for `C[C@@H]1c2cccc(O)c2C(O)=C2C(=O)[C@@]3(O)C(O)=C(C(N)=O)C(=O)[C@@H](N(C)C)[C@@H]3[C@@H](O)[C@@H]21` here?
**A.** inactive

**Q.** For `O=C(NCc1ccco1)c1cc(C(=O)C2CCCCC2)c[nH]1`, which AC50 is on record?
**A.** inactive

**Q.** Which AC50 does the source give for `N=C(N)S[C@H]1c2ccccc2-c2cc([N+](=O)[O-])ccc21` here?
**A.** 5.01 µM (active)

**Q.** `CC(C)Nc1nc(Oc2ccc(Cl)cc2)cc(C(F)(F)F)n1` was tested. Which AC50 did it give?
**A.** inactive

**Q.** With `C(=C1/CCCC2=C1Nc1ncnn1C2c1ccccc1)/c1ccccc1` (centres undefined) as the molecule, how does the AC50 read?
**A.** inactive

**Q.** For `N#C/C(=C/N1CCOCC1)c1ccccc1`, which AC50 is on record?
**A.** inactive

**Q.** Which AC50 does the source give for `O=C(NCCc1c[nH]c2ccccc12)C1CCN(c2nnc(N3CCCC3=O)s2)CC1` here?
**A.** 8.91 µM (active)

**Q.** `O=C(C1CCN(S(=O)(=O)c2cccc3nsnc23)CC1)N1CCN(c2ccccc2F)CC1` was tested. Which AC50 did it give?
**A.** inactive

**Q.** With `CCCc1nnc(SCC(=O)N2CCCC(C)C2)n1CC1CCCO1` (centres undefined) as the molecule, how does the AC50 read?
**A.** 8.91 µM (active)

**Q.** Which AC50 does the source give for `COc1ccc(-c2cc(C(F)F)nc(-n3nc(C)cc3C)n2)cc1` here?
**A.** 10 µM (active)

**Q.** With `Cc1ccc(/C=N\NC(=O)c2cc(OCC(F)(F)F)ccc2OCC(F)(F)F)cc1` as the molecule, how does the AC50 read?
**A.** inactive

**Q.** For `COc1cccc(-c2cc(NCCc3c[nH]c4ccc(OC)cc34)ncn2)c1`, which AC50 is on record?
**A.** 7.94 µM (active)

**Q.** Which AC50 does the source give for `NC(=O)c1ccc(NC(=O)C2CCCO2)cc1` (centres undefined) here?
**A.** inactive

**Q.** `Nc1cccc(OCc2nc(N)nc(N)c2-c2ccc(Cl)cc2)c1` was tested. Which AC50 did it give?
**A.** 1.58 µM (active)

**Q.** For `COC(=O)c1ccccc1N/C=C1\CCc2c(c(C)nn2-c2ccccn2)C1=O`, which AC50 is on record?
**A.** 14.1 µM (active)

**Q.** Which activity, negative = inhibition does the source give for `NS(=O)(=O)c1cc(Br)c(N=Nc2ccc(O)c3ncccc23)c(Br)c1` here?
**A.** -8.46% [at 11.4 µM]

**Q.** Which AC50 does the source give for `CN(C)c1ncc2nc(-c3ccc(F)cc3)c(=O)n(C3CC3)c2n1` here?
**A.** inactive

**Q.** With `N=C(N)[C@H](N=Nc1ccccc1)C(N)=O` as the molecule, how does the activity, negative = inhibition read?
**A.** -11.5% [at 11.4 µM]

**Q.** Which AC50 does the source give for `CN(C)c1ccc(-c2cncnc2NCc2cccnc2)cc1` here?
**A.** 0.631 µM (active)

**Q.** For `CCN1CCCCC(=N/O)/C(=N/O)CCCC1`, which activity, negative = inhibition is on record?
**A.** -9.74% [at 11.4 µM]

**Q.** How did the AC50 turn out when `CN(C)c1nc(NCc2ccccc2)nc(N/N=C/c2ccc(Cl)cc2Cl)n1` was run?
**A.** 2.24 µM (active)

**Q.** `CCOc1ccc(C(=O)CCC(=O)O)cc1` was tested. Which AC50 did it give?
**A.** inactive

**Q.** Which AC50 does the source give for `CCCN(CCC)S(=O)(=O)c1ccc(C(=O)O)cc1` here?
**A.** inactive

**Q.** For `OCCN(CO)CO`, which activity, negative = inhibition is on record?
**A.** -1.86% [at 11.4 µM]

**Q.** For `CN(C)c1ccc(-c2cc(NCc3cccnc3)ncn2)cc1`, which AC50 is on record?
**A.** 3.16 µM (active)

**Q.** For `O=C(O)C[C@H](Cc1ccccc1Cl)C(=O)O`, which activity, negative = inhibition is on record?
**A.** -7.24% [at 11.4 µM]

**Q.** How did the AC50 turn out when `O=C(c1cnccn1)N1CCC2(CCCN(c3ccccc3)C2)CC1` was run?
**A.** 1.58 µM (active)

**Q.** With `O=C(CCc1ccccc1)NNC(=S)NC(=O)c1ccccc1` as the molecule, how does the activity, negative = inhibition read?
**A.** 7% [at 2.29 µM]

**Q.** Which AC50 does the source give for `CCCCc1n[nH]c2c1/C(=N/O)CC(c1ccccc1)C2` (centres undefined) here?
**A.** 12.6 µM (active)

**Q.** For `CCN[C@@H]1C[C@H](C)S(=O)(=O)c2sc(S(N)(=O)=O)cc21`, which AC50 is on record?
**A.** inactive

**Q.** `O=C(O)[C@H]1CCCN(CCC=C(c2ccccc2)c2ccccc2)C1` was tested. Which AC50 did it give?
**A.** inactive

**Q.** Which AC50 does the source give for `COc1cc(CNCc2cccs2)ccc1OCC(N)=O` here?
**A.** inactive

**Q.** How did the activity, negative = inhibition turn out when `O=C(N1CCOCC1)N1CCN(c2ccccc2)CC1` was run?
**A.** -14.3% [at 11.4 µM]

**Q.** `Cn1c(=O)[nH]c(=O)c2c1nc(NCCCO)n2CCCc1ccccc1` was tested. Which AC50 did it give?
**A.** inactive

**Q.** For `COc1cccc(Nc2nc(-c3ccc(O)cc3)cs2)c1`, which AC50 is on record?
**A.** 7.08 µM (active)

**Q.** Which AC50 does the source give for `Nc1ccn([C@@H]2CC[C@H](CO)O2)c(=O)n1` here?
**A.** inactive

**Q.** How did the AC50 turn out when `COc1ccc(/C=N/n2c(C)nnc2C)c(OC)c1` was run?
**A.** inactive

**Q.** `CC(=O)N[C@@H](C(=O)O)C(C)(C)SN=O` was tested. Which AC50 did it give?
**A.** inactive

**Q.** `COC(=O)[C@@]1(Cc2ccc(OC)cc2)[C@H]2c3cc(C(=O)N4CCCC4)n(CCc4c[nH]c5ccc(O)cc45)c3C[C@H]2CN1C(=O)c1ccccc1` was tested. Which AC50 did it give?
**A.** 1.58 µM (active)

**Q.** How did the AC50 turn out when `CC(C)(C)NC(=O)C(=O)NNC(=O)c1ccccc1` was run?
**A.** inactive

**Q.** How did the AC50 turn out when `O=C(c1nn(Cc2ccccc2)c(=O)c2ccccc12)N1CCN(C/C=C/c2ccccc2)CC1` was run?
**A.** 2.24 µM (active)

**Q.** `COc1ccc(NS(=O)(=O)c2ccc(I)cc2)cc1N1CCN(C)CC1` was tested. Which AC50 did it give?
**A.** inactive

**Q.** With `O=c1cc(-c2ccccc2)oc2cc(O)c(O)c(O)c12` as the molecule, how does the AC50 read?
**A.** 31.6 µM (active)

**Q.** `O=[N+]([O-])c1cccc2cn[nH]c12` was tested. Which AC50 did it give?
**A.** inactive

**Q.** How did the AC50 turn out when `COC(=O)[C@@]1(Cc2ccc(OC)cc2)[C@H]2c3cc(C(=O)N4CCCC4)n(Cc4cc(F)cc5c4OCOC5)c3C[C@H]2CN1C(=O)c1ccccc1` was run?
**A.** 2.51 µM (active)

**Q.** `Cc1nc(SCC(=O)NCCc2ccc(Cl)cc2)nc(C)c1C` was tested. Which AC50 did it give?
**A.** 2 µM (active)

**Q.** How did the activity, negative = inhibition turn out when `O=C(O)[C@@H](Cc1c[nH]c2ccccc12)C(=O)NO` was run?
**A.** -15.9% [at 11.4 µM]

**Q.** How did the AC50 turn out when `CN1CCc2ccccc2[C@@H]1Cc1ccccc1NC(=O)c1sc2ccccc2c1Cl` was run?
**A.** 1.58 µM (active)

**Q.** For `CCOC(=O)C1CN(S(=O)(=O)c2cccc(C(F)(F)F)c2)c2cc(CC(=O)OC)ccc2O1` (centres undefined), which AC50 is on record?
**A.** 5.01 µM (active)

**Q.** With `CCS(=O)(=O)Nc1ccc(C2=NN(C(=O)c3ccco3)C(c3ccc(C)cc3)C2)cc1` (centres undefined) as the molecule, how does the AC50 read?
**A.** 3.98 µM (active)

**Q.** With `CCn1c(SCc2ccc(C#N)cc2)nnc1-c1ccc(S(=O)(=O)N2CCCCC2)cc1` as the molecule, how does the AC50 read?
**A.** inactive

**Q.** With `COc1ccccc1-c1cncnc1NCCNC(C)=O` as the molecule, how does the AC50 read?
**A.** 2 µM (active)

**Q.** For `CN(C)c1ccc(-c2nccc(Nc3ccc(F)cc3)n2)cc1`, which AC50 is on record?
**A.** 12.6 µM (active)

**Q.** For `N=C(N)CCNC(=O)[C@@H]1CCC(N)=N1`, which activity, negative = inhibition is on record?
**A.** -7.02% [at 11.4 µM]

**Q.** How did the AC50 turn out when `CC(C)NC(=O)/C(=N\O)c1ccccc1` was run?
**A.** inactive

**Q.** Which AC50 does the source give for `O=C(Nc1cccc(C(F)(F)F)c1)C1CCCN1S(=O)(=O)c1cccc2cccnc12` (centres undefined) here?
**A.** 11.2 µM (active)

**Q.** With `N/C(CC/C(N)=N/O)=N\O` as the molecule, how does the activity, negative = inhibition read?
**A.** -5.56% [at 11.4 µM]

**Q.** Which AC50 does the source give for `O=C(NC1CCCCC1)C1CC=CCC1C(=O)OCC(Cl)=C(Cl)Cl` (centres undefined) here?
**A.** 7.94 µM (active)

**Q.** Which activity, negative = inhibition does the source give for `CCc1ncc(CO)n1Cc1cccc2ccccc12` here?
**A.** -11.4% [at 11.4 µM]
